Source: PubChem
MARV entry inh: qHTS for inhibitors of binding or entry into cells for Marburg Virus; Marburg virus pseudotyped entry inhibition, cell reporter; Potency, µM (doses to about 37.8 µM), for the others: top-dose activity change, negative = inhibition, usual class: inhibitors; actives 1.8% (n = 300,000); AID 540276, 2011; calls by dose curve; tested in HEK293 cells; also: potency is read from the fitted curve at half-maximal effect; % is scaled to controls: 0 for no effect and ±100 for the full control effect
Cycloheximide cs: Cycloheximide Counterscreen for Small Molecule Inhibitors of Shiga Toxin | AID 2314, 2010 | max response, % | actives 12% (n = 300,000) | cell reporter, cycloheximide protein synthesis inhibition counterscreen; in the data active = max response mostly above about 13%, no sharp cut-off; inactive = mostly below about 14%; also: read at 38.3 µM for the half of the compounds with a filed dose; 0% is about no effect
FMDV inh: High Throughput Screening for Foot and Mouth Disease Virus Antivirals; FMDV antiviral cell-based qHTS; Potency, µM (highest dose often 57.9 µM), for inactives: at the highest dose activity change, negative = inhibition, hits mostly inhibitors; actives 1.2% (n = 410,000); calls by dose curve; tested in HEK293T cells; also: read-out not given here; potency is read from the fitted curve at half-maximal effect; % is scaled to controls: 0 for no effect and ±100 for the full control effect; nearly all actives have a fitted effect of over 45% in size
Shiga inhibitor: A qHTS for Small Molecule Inhibitors of Shiga Toxin. Vero cells, Shiga toxin protein synthesis inhibition reporter. inhibition, % at 38.7 µM. actives 9.2% (n = 290,000). AID 2315, 2010; in the data active = inhibition mostly above about 28%, no sharp cut-off; inactive = mostly below about 43%; also: 0% is about no effect
HCV inhibitor: qHTS Assay for Inhibitors of Hepatitis C Virus (HCV). Huh7.5.1 HCVcc-Cre infection, luciferase reporter, 44 h. Potency, µM (top dose mostly 41.8 µM), for inactives: at the top dose activity change, negative = inhibition, actives largely listed as inhibitors. actives 3.4% (n = 340,000); active = well fitted inhibition curve with a large enough effect; inconclusive = small, poorly fitted or top-dose-only effect, or another doubt; inactive = no such curve, though single readings can be large or run the other way; also: potency is read from the fitted curve at half-maximal effect; % is scaled to controls: 0 for no effect and ±100 for the full control effect
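A cell-based infection assay in which seeded cells (1,000 per well) receive test compound after 4 h, are inoculated with HCVcc-Cre at approximately 0.5 moi, and are incubated 44 h before luminescence detection.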
Lassa entry inh: qHTS for Inhibitors of binding or entry into cells for Lassa Virus; Lassa virus pseudotype entry inhibition, cell reporter; Potency, µM (doses to about 37.9 µM), without a hit: top-dose activity change, negative = inhibition, actives largely listed as inhibitors; actives 1.2% (n = 300,000); AID 540256, 2011; calls by dose curve; tested in HEK293 cells; also: potency is read from the fitted curve at half-maximal effect; % is scaled to controls: 0 for no effect and ±100 for the full control effect; nearly all actives have a fitted effect of over 50% in size
* marks the source's active call; other numbers are inactive results; ? = inconclusive; / = no result shown; [ ] = remark or other dose. A selection: hits, their analogues and other compounds. The true share with any hit is near 13%.

SMILES	MARV entry inh	Cycloheximide cs	FMDV inh	Shiga inhibitor	HCV inhibitor	Lassa entry inh
CCCOc1ccc(C(=O)N2CCCc3ccccc32)cc1	?	15*	-3%	19	?	?
O=C1CCCC2=C1C(c1ccncc1)c1c(nc(SCc3ccccc3Cl)[nH]c1=O)N2 (stereo unspecified)	10µM*	6	-6%	-2	-5%	?
O=C(CCc1ccccc1)Nc1nc2n(n1)C(c1ccccc1)CC(=O)N2 (stereo unspecified)	-1%	-3	-2%	48	10%	-6%
COc1ccc(NC(=O)CO/N=C(\C)c2cccs2)cc1	-2%[46.1 µM]	13	6%	-6	5%	4%[46.1 µM]
C/C(=N\Nc1cccc(Cl)c1)C1(C)N(O)C(C)(C)C(c2ccco2)=[N+]1[O-] (stereo unspecified)	/	30*	-10%	74*	-15%	/
O=C(N/N=C/C(Br)=C\c1ccccc1)c1ccc2nc[nH]c2c1	?	19*	8%	46	?	-23%
C=CCNC(=O)c1ccc(C(=O)c2ccccc2)cc1	1%	24*	39%	110*	-3%	-10%
CC(NC(=O)c1ccc(Br)o1)C1CCCO1 (stereo unspecified)	/	-3	-21%	8	12%	/
COc1ccc(/C=C/C(=O)Nc2sc(C)c(C)c2C(=O)O)cc1	/	/	-13%	/	/	?
O=C(CCS(=O)(=O)c1cccc2nsnc12)NC1CCCCCC1	19%	-1	29%	2	21%	13%
COC(=O)c1cn(NC(=O)c2cc([N+](=O)[O-])ccc2F)c(=O)c2ccccc12	?	7	32µM*	11	?	?
O=C(CCn1c(=O)oc2ccccc21)Nc1ccc(C(=O)O)cc1	3%[46.1 µM]	-3	10%	-18	4%	20%[46.1 µM]
Cc1cccc(Nc2ncnc3onc(-c4cccc(Cl)c4)c23)c1C	/	8.2*	?	12	6%	/
O=C1C(C=NCc2ccccn2)=C(O)c2ccccc21	8%	59*	/	136*	2%	?
CC1CCc2sc(C(=O)NNC(=O)c3ccncc3)cc2C1 (stereo unspecified)	2%	/	-7%	/	-5%	7%
N/C(=N\OCc1ccccc1)c1nonc1N	/	55*	55%	99*	-10%	/
CCCn1nnc(NC(=O)c2ccc(OCC)c(Cl)c2)n1	13%	20*	46%	33	?	-13%
O=C(Nc1ccccc1NC(=O)c1ccco1)c1ccccc1	-4%[46.1 µM]	-13	?	-7	6%	5%
CCOC(=O)c1ccc2c(c1)nc(COc1ccc3ccccc3c1)n2CC	4.6µM*	-1	-16%	-12	-21%	?
O=c1[nH]c(CSc2ccccn2)nc2ccccc12	?	43*	-3%	119*	6%	-5%[46.1 µM]
COc1cccc(NC(=O)CN(C)C(=O)c2ccc(S(=O)(=O)Nc3ccccc3F)cc2)c1	?	/	0%	/	6%	-16%
O=C(c1ccc(S(=O)(=O)N2CCOCC2)cc1)N1CCCc2ccccc21	-2%	22*	-18%	15	2%	-19%
N/C(=N\OC(=O)c1cccs1)c1ccc(Cl)cc1	/	55*	53%	135*	3%	/
O=C(CCNC(=O)c1ccccc1Cl)NNC(=O)c1ccccc1O	-15%	/	1%	/	?	2%
Cc1cc(C(=O)N/N=C/c2cccc([N+](=O)[O-])c2)c2ccccc2n1	-1%	-3	-29%	15	-15%	-8%
SMILES	MARV entry inh	Cycloheximide cs	FMDV inh	Shiga inhibitor	HCV inhibitor	Lassa entry inh
COc1ccccc1NS(=O)(=O)c1ccc(NC(=O)c2[nH]nc(OC)c2[N+](=O)[O-])cc1	14%	2	-1%	-4	8%	14%
COc1cc(C(=O)Nc2c(C)cc(C)cc2C)c(Br)c(OC)c1OC	-7%[46.1 µM]	-1	-19%	-8	1%	3%
CCn1ncc(Cl)c1C(=O)NC(=S)Nc1ccccc1Br	6%	33*	-26%	21	-26%	-23%
O=C1SC(SC(=Nc2ccccc2)Nc2ccccc2)C(=O)N1c1ccccc1 (stereo unspecified)	5%[46.1 µM]	41*	8%	60*	-2%	-11%[46.1 µM]
Nc1ccc2nc(SCC(=O)N3CCOCC3)sc2c1	?	31*	24%	71*	17%	?
CCN(CC)CCCNc1cc(C)nc2cc(-c3cccs3)nn12	18µM*	-2	-7%	-9	?	-18%[46.1 µM]
CCOc1ccc(NC(=O)N(C2CCCCCC2)C2CCN(C(C)=O)CC2)cc1	3%	7	-1%	16	-2%	-9%
COc1ccc2c(c1)C(=NNC(=O)c1ccccn1)c1cc(OC)ccc1-2	?	4	-22%	7	?	2%
COc1ccc(-c2nnc(SCC(=O)NC(=O)NCc3ccco3)o2)cc1	?	9.4*	6%	14	-5%	-1%
CC(=O)Oc1c(S(=O)(=O)c2ccc(C)cc2)c(C)nn1C(C)(C)C	?	-1	-19%	-19	26%	?
CC(c1ccccc1)N1C(=O)/C(=C/c2ccncc2)SC1=S (stereo unspecified)	/	1	32µM*	-6	?	/
CCNc1oc(-c2cccc3ccccc23)nc1C#N	8%	27	33%	58*	?	0%
O=c1oc2ccccc2cc1-c1csc(NN=C2CCCC2)n1	?	14*	-18%	15	-6%	?
O=C(c1ccc(Cl)c([N+](=O)[O-])c1)N1CCCc2ccccc21	/	34*	14%	39*	13%	/
COc1ccc2c(c1)SCC(=O)N2C	-6%	-3	5%	51	12%	-15%
COC(=O)c1ccc(NC(=O)Nc2ccc(F)cc2)cc1	0%	26*	-5%	107*	?	2%
CCOC(=O)c1c(C)c(-c2ccccc2)n(CC(=O)N2CCCC2)c1C	1%	-6	-12%	-16	-8%	/
CCOC(=O)c1ccc(NC(=O)c2ccccc2[N+](=O)[O-])cc1	15%	42*	10%	58*	?	?
CCCc1ccc(-c2cc(C(=O)NC3=NCCS3)c3ccccc3n2)cc1	-25%	19*	-13%	24*	?	-23%
COc1ccc2c3c(c(=O)oc2c1)[C@H]1O[C@](c2ccsc2)(Cc2ccccc21)O3	-20%[14.2 µM]	/	/	/	/	/
CC1=C(C(=O)N(C)C)CC(CC(=O)NCCc2ccccn2)C(=O)N1Cc1ccccc1 (stereo unspecified)	/	/	-5%	/	/	/
COc1cc(/C=N\Nc2nc3ccccc3[nH]2)cc(OC)c1OC	13µM*	34*	-18%	76	?	-7%
Cc1ccc(NC(=O)COC(=O)CCOc2ccccc2C)cc1	-6%[46.1 µM]	-5	-16%	-25	27%	2%[46.1 µM]
Cc1ccccc1N=Nc1c(O)[nH]c2ccccc12	?	/	72%	/	17%	13%
CSc1ccccc1NS(=O)(=O)c1ccccc1	-29%	3	0%	35	3%	23%
O=C(c1cn(CC2CCCCC2)nn1)N1CCN(c2ccc(F)cc2)CC1	/	30*	-22%	49*	?	/
Cc1ccc(NC(=S)NCc2ccccn2)cc1	-3%	38*	46%	108*	4%	6%
